The list is not random: actives were taken first. Their share in the collection is about 11%.
ALDH1A1 inh: blocks purified human ALDH1A1 activity; Potency, µM (titrated, usually from 75.3 µM), without a hit: at the top dose activity, negative = inhibition, actives largely listed as inhibitors; AID 1030; Purified ALDH1A1, NADH fluorescence, propionaldehyde substrate; 220,000 compounds, 7.3% hits; P00352;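 further: potency means the concentration at half of the fitted maximal effect; plate controls were no enzyme wells and a reference inhibitor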
Target sequence (P00352 whole entry, looked up): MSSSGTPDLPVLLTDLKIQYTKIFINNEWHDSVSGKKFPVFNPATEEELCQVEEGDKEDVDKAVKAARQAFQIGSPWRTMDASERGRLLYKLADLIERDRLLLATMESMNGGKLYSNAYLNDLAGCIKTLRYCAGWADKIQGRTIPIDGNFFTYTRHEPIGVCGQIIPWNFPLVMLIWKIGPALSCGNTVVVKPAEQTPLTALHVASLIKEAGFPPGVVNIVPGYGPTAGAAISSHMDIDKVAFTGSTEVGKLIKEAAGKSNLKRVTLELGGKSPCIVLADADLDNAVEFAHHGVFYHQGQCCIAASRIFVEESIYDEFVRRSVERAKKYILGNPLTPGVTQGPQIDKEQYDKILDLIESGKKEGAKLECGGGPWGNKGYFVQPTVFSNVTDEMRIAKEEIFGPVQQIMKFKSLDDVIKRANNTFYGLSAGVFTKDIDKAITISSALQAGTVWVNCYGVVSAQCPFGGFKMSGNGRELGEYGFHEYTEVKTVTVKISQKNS
PNC assembly inh: blocks assembly of the perinucleolar compartment; PC3M PTB-GFP, PNC prevalence imaging, 16 h; active compounds read low; activity change (PNC), negative = inhibition, % at 10 µM; 140,000 compounds, 3.1% hits; AID 2417;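 active means readout at or below -70, meaning at least 70% loss of cells showing the perinucleolar compartment, a nuclear body marking cancer cells; inconclusive means readout between -30 and a set limit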;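 further: plate controls were DMSO wells for no effect and camptothecin positive control wells for full effect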
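PC3M cells stably expressing PTB-GFP, 750–1000 cells/well, treated 16 h at 37 °C with compound (23 nl of library stock), in duplicate. After paraformaldehyde fixation and Hoechst stain, imaged at 20x; PNC prevalence scored by image analysis.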
HPGD block: blocks human HPGD enzyme activity. P15428. purified HPGD, NADH fluorescence kinetic, PGE2 substrate. Potency, µM, inactives show at the highest dose activity change, negative = inhibition, hits mostly inhibitors. 150,000 compounds, 4.3% hits. AID 894; further: potency means the concentration at half of the fitted maximal effect
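NADH formation kinetics: reaction with 30 uM PGE2 and 1 mM NAD+ (final), 20 nM enzyme, Tris-HCl pH 8 with Tween 20, after 15 min compound preincubation at room temperature. Fluorescence change, last versus first of five reads.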
Active calls of the source: *; ? = inconclusive; nt = no result shown; [ ] = remark or other dose. Unless noted, the call rests on the fitted dose curve; in most records, active means well fitted inhibition curve with a large enough effect (not every such curve was filed as active); inconclusive means small, poorly fitted or top-dose-only effect, or another doubt; inactive means no such curve, though single readings can be large or run the other way. Unless noted, on the % scale 0 is the no-effect control and ±100 the full control effect.

SMILES	ALDH1A1 inh	PNC assembly inh	HPGD block
c1c[nH]c(CN2CCOCC2)n1	-15%[13.5 µM]	nt	-4%
O=C(Cn1cnc2c(nnn2Cc2ccccc2)c1=O)c1ccc(Cl)cc1	5%	52	-17%
CCOC(=O)c1ccc(NC(=O)CN2C(=O)CSCC2=O)cc1	?	6	-6%
CCn1c(SCC(=O)N2CCCCC2)nc(O)cc1=O	1%	35	0.28µM*
O=c1[nH]c2[nH]c(=S)[nH]c(=S)c2[nH]1	?	nt	3.5µM*
O=C(Cn1c(=S)[nH]c2ccccc21)c1ccccc1	-10%	-17	-8%
Cc1onc(-c2ccccc2Cl)c1C(=O)Nc1ccc(F)c(F)c1	4%	-27	-3%
Cc1ccccc1NC(=O)COC(=O)Cc1ccsc1	-3%	nt	nt
Cc1c(NS(=O)(=O)c2ccccc2)cc(Cl)c(O)c1C	22µM*	-8	32µM*
Cn1c(SCC(=O)Nc2ccccc2-c2ccccc2)nnc1-c1ccco1	8.9µM*	?	-18%
CC(C)c1ccc(S(=O)(=O)N2CCCCC2)cc1	-5%	nt	nt
C/C(=N\NC(=O)c1nc2ccccn2c1C)c1cc2ccccc2o1	-16%	nt	nt
C=CCN1C(=O)N/C(=C/c2ccc(C)o2)C1=O	7.9µM*	?	-19%
CC(C)CCNC(=O)NC(=O)COC(=O)/C=C/c1cnc2ccccc2n1	7%	-23	-7%
Cn1c(-c2ccc(Cl)cc2)cnc1NCc1cc2c(cc1[N+](=O)[O-])OCO2	14µM*	-13	0%
Cc1cc(C)n(CCc2nc3c4ccccc4n(CC#N)c(=O)n3n2)n1	11µM*	-13	-9%
COc1ccc(/C=N/NC(=O)c2cccc([N+](=O)[O-])c2)cc1OS(=O)(=O)c1ccc(C)cc1	13µM*	7	-22%
CNc1nc(-c2ccccc2Cl)nc2ccccc12	0%	nt	-6%
COc1ccc(NC(=O)N2CCN(c3ccc([N+](=O)[O-])cc3)CC2)cc1OC	8.9µM*	nt	nt
O=C(Nc1ccccc1)c1cnc2ccccc2n1	-13%	-114*	-12%
COc1ccccc1-c1nnc(SCC(=O)Nc2c(Cl)cccc2Cl)o1	22µM*	-27	-4%
COc1cccc(-n2c(CN3CCN(Cc4ccccc4)CC3)nc3ccc([N+](=O)[O-])cc3c2=O)c1	24µM*	?	-2%
CCCN1C(=O)c2cccc3c(N4CCCCC4)ccc(c23)C1=O	3%	-88*	-13%
CC(=O)n1nc(-c2cccc(C)c2)nc1SCC(=O)Nc1ccccc1	4%	?	-18%
COc1cc([N+](=O)[O-])ccc1NC(=O)CCCOc1cccc(C)c1	-15%	-9	-10%
SMILES	ALDH1A1 inh	PNC assembly inh	HPGD block
Cc1ccc(/C(O)=C2/C(=O)C(=O)N(CCCn3ccnc3)C2c2ccccn2)cc1 (stereo not drawn)	6%	8	1%
CCOC(=O)c1sc(=S)n(-c2cc(OC)ccc2OC)c1N	3.2µM*	23	3.5µM*
C/C(=C\c1ccccc1)C(=O)Nc1ccc(S(=O)(=O)Nc2ncccn2)cc1	-6%	nt	nt
CC(=O)Nc1cc(-c2nn(C)c(=O)c3ccccc23)ccc1N1CCOCC1	?	6	-15%
CC1Nc2nc(NC(=O)C(C)(C)C)[nH]c(=O)c2N(C)C1C (stereo not drawn)	8%	37	-10%
O=C(NCc1ccccc1)c1cc[n+](Cc2ccccc2)cc1	0%	nt	nt
O=C(Nc1ccc(N2CCCC2)c(Cl)c1)c1ccc(Br)o1	19µM*	51	-30%
CN(C)c1ccc(N=C/C=C2/N(C)c3ccccc3C2(C)C)cc1	?	-7	-4%
COc1cc(/C=N/NC(=O)c2ccc(COc3ccccc3Cl)o2)cc(Br)c1O	3%	-23	-10%
Cc1cccc(/C=N\NC(=O)c2ccccc2-n2cccc2)c1	-6%	nt	nt
Fc1ccccc1Cn1nnc2c(NCc3ccccn3)ncnc21	?	28	-21%
O=C(OCC(=O)N1CCc2ccccc21)c1ccc[n+]([O-])c1	-10%	-19	-10%
CC1CCN(S(=O)(=O)c2ccc3c(c2)CCN3C(=O)CCC(=O)O)CC1	4%	19	-14%
COc1ccc(NC(C)=O)cc1NC(=O)CSc1nnc(-c2ccc(F)cc2)n1N	10%	-8	-2%
CN(C)/C=C/C(=O)c1ccc(Oc2ncccn2)cc1	-6%	nt	nt
COC(=O)NC(CCc1ccccc1)C(C(=O)OC)C(=O)OC (stereo not drawn)	7%	nt	-8%
Cc1nn(-c2nnc(C)c(=O)[nH]2)c(C)c1SCC(=O)Nc1ccc(F)cc1	?	1	1%
CN(C)c1ccc(-c2ccc3ncnc(NC4CC4)c3c2)cc1	1%	nt	nt
O=C(NCC1CCCO1)c1cc([N+](=O)[O-])ccc1Cl (stereo not drawn)	-6%	nt	nt
N#Cc1nc(-c2ccco2)oc1NCc1ccc(F)cc1	?	-82*	?
CCOC(=O)C1=C(C)NC(=S)NC1c1cccc(O)c1 (stereo not drawn)	1.1µM*	nt	?
COc1cccc(/C(O)=C2/C(=O)C(=O)N(CCN3CCOCC3)C2c2cccs2)c1 (stereo not drawn)	?	14	-12%
Cc1cc(C(=O)Nc2cccc3cccnc23)ccc1[N+](=O)[O-]	3%	nt	nt
O=[N+]([O-])c1ccc(NC2CCCC2)cc1	-3%	10	-22%
O=C(Nc1ccc(Cl)cc1)C1CCC(=O)N1Cc1ccccc1Cl (stereo not drawn)	7%	-90*	-12%
SMILES	ALDH1A1 inh	PNC assembly inh	HPGD block
CCOc1ccc(CCNC(=O)CCN2C(=O)COc3ccccc32)cc1OCC	10%	-20	-5%
CCCOc1ccc(NC(=O)CC2C(=O)N(C)C(=S)N2Cc2cccs2)cc1 (stereo not drawn)	?	-119*	-23%
O=C(O)C1C2C=CC(C2)C1C(=O)NCc1ccc(Cl)c(Cl)c1 (stereo not drawn)	?	?	1%
COC(=O)C1C(=O)C2=C(CC1C)NC(C)=C(C(=O)OC(C)C)C2c1ccc(C)o1 (stereo not drawn)	-13%	?	-6%
CCOC(=O)/C(C#N)=C1/C=Nc2ccccc2N1	-10%	?	-13%
Cc1c2c(c(C)n1C)C(C(=O)NC1CCCCC1)N(Cc1ccccc1)C2=O (stereo not drawn)	-6%	nt	nt
Clc1ccc(CSc2nnc(-c3sccc3-n3cccc3)o2)cc1	?	73	-13%
CCCNC(=O)c1ccc(SC)cc1OC	?	?	25µM*
FC(F)(F)c1cccc(N2CCN(CC3CC=CCC3)CC2)c1 (stereo not drawn)	-16%	25	-15%
CC(C)CN(CC(C)C)S(=O)(=O)N1CCC(C(=O)NCc2ccc3c(c2)OCO3)CC1	3%	nt	nt
Cn1c(SCC(=O)NC(C)(C)C)nnc1-c1cnccn1	7%	27	-9%
NNC(=O)c1cnn(-c2ccccc2)c1-n1cccc1	0.71µM*	nt	nt
